This note sets out measurements from PubChem BioAssay AID2314 (National Center for Advancing Translational Sciences (NCATS), 2010).

Among all 300,000 compounds or so, about 37,000 (12%) were called active. Cut-off read from the data, not from the text of the source: active = max response mostly above about 13% (no sharp cut-off); inactive = mostly below about 14%. The entries come from a sample that favours actives as a whole.

This test can be described thus: Cycloheximide Counterscreen for Small Molecule Inhibitors of Shiga Toxin. Note: read at 38.3 µM for the half of the compounds with a filed dose; 0% is about no effect. The following applies: cell reporter, cycloheximide protein synthesis inhibition counterscreen; stronger effect = higher value.
For `Cn1c(CNc2nc(-c3ccccc3)cs2)nnc1SCC(=O)c1ccccc1`, the max response is -2.68% (inactive).
As for `COc1cc2ccccc2cc1C(=O)Nc1ccc(NC(=O)c2cccs2)cc1`, the figure is -2.59% (inactive); as for `CCOC(=O)C1=C(O)/C(=C/c2cc(C)n(-c3ccccc3)c2C)N=C1C`, 10.2% (active); as for `COC(=O)c1c(NC(=O)CN(c2ccc(C)c(C)c2)S(C)(=O)=O)sc2c1CCCC2`, -3.45% (inactive).
As for `Cc1cccc(C(=O)Nc2ccc3c(c2)C(=O)N(CC(C)C)C3=O)c1`, the figure is 10.4% (inactive); as for `CCOc1ccc(NC(=O)Nc2cc(C)ccc2OC)cc1`, 25.4% (active); as for `CCC(Cc1ccccc1)NS(=O)(=O)c1ccc2c(c1)NC(=O)CS2` (stereo not given), 0.995% (inactive).
The figure for `Cc1ccc(S(=O)(=O)NCC(=O)Nc2ccc3c(c2)OCCO3)cc1` is 6.27% (inactive); for `CCOC(=O)c1sc(NC(=O)CSc2nc(C)cc(C(F)(F)F)n2)c(C#N)c1C` it is 1.11% (inactive).
In the case of `O=C(Cc1ccsc1)N1CCN(S(=O)(=O)c2cc(C(F)(F)F)cc(C(F)(F)F)c2)CC1`, the max response was -2.13% (inactive).
Take `CCN(CC(=O)NCc1cccs1)C(=O)c1ccccc1F`: the max response was -0.418% (inactive).
As for `O=C1CCCc2nn(-c3ccccc3)nc21`, the figure is 31.9% (active).
In the case of `Cc1cc(SCC(=O)NCCN2C(=O)CSC2=O)nc2ccccc12`, the max response is 0.645% (inactive).
Consider `O=C(NC1CCCCC1)c1cc(C2CC2)on1`, for which the max response was 40.8% (active).
As to `Cc1ccc(C2=N/C(=C\c3ccc(OS(=O)(=O)c4ccc(C)cc4)cc3)C(=O)O2)cc1`, the max response is 0.746% (inactive).
As to `Cc1ccc(Cn2c(C)c3cnn(CC(=O)NCc4ccccn4)c(=O)c3c2C)cc1`, the max response was -3.46% (inactive).
The figure for `O=C(CN1C(=O)c2cccnc2Oc2ccc(Cl)cc21)NCCc1ccccc1` is 18.6% (inactive).
As for `Cc1cc(-c2ccc(S(=O)(=O)N3CCc4ccccc4C3)s2)on1`, the max response is -3.48% (inactive).
As for `COC(=O)C1=C(N)Oc2cc(C)[nH]c(=O)c2C1c1ccc(Cl)cc1` (stereo not given), the figure is 0.893% (inactive).
The figure for `Cc1ccc(N(Cc2ccccc2O)C(=O)c2ccccc2F)cc1` is -1.08% (inactive); for `Cc1ccc(S(=O)(=O)NCc2cn3ccsc3n2)c(C)c1` it is 2.86% (inactive).
As for `N#Cc1c(-c2ccccc2)c(-c2ccccc2)n[nH]c1=O`, the figure is 0.547% (inactive); as for `CCS(=O)(=O)Nc1ccc(C(=O)NCCSc2ccccc2)cc1`, 30% (active).
In the case of `O=C(Nc1ccc2sc3ccccc3c(=O)c2c1)c1ccccc1Cl`, the max response is 40.4% (active).
As for `O=C(Nc1nnc(S(=O)(=O)N2CCCCCC2)s1)c1cccc(Br)c1`, the max response is -2.43% (inactive).
Regarding `Cc1cccc(C)c1NC(=O)C1(C)c2cccc[n+]2CC(=O)N1Cc1cccs1` (stereo not given), the max response was -1.89% (inactive).
Turning to `CCCOc1ccc(Cc2c(Cl)nc(SC)nc2NC)cc1`, the max response was -0.737% (inactive).
The figure for `O=C(Nc1ccc(-n2ccnc2P(=O)(O)c2ccccc2)cc1)c1ccccc1Br` is 2.05% (inactive).
`COc1ccc(CCNC(=O)C2CCCN2C(=O)Nc2ccccc2)cc1OC` (stereo not given): the max response is -1.21% (inactive).
`COc1ccc(C(=O)OCC(=O)NCC2CCCO2)cc1[N+](=O)[O-]` (stereo not given): the max response is 0.371% (inactive).
In the case of `Cc1ccc(OCC(=O)Nc2ccc(N3CCN(C(=O)c4ccco4)CC3)cc2)c(C)c1`, the max response was -1.02% (inactive).
The figure for `Cn1cc(C(=O)c2ccc(Cl)cc2Cl)cc1C(=O)NN` is -5.78% (inactive).
Take `N#C/C(=C\c1ccc(-c2cccc([N+](=O)[O-])c2)o1)C(=O)NCCN1CCOCC1`: the max response was 2.05% (inactive).
As for `Cc1cccc(NC(=O)Nc2ccc(OCc3ccccc3)cc2)n1`, the figure is -4.06% (inactive); as for `Cc1ccc(C)c(CSc2nc(-c3ccco3)nc3c2c(=O)n(C)c(=O)n3C)c1`, -2.42% (inactive).
The figure for `Oc1ccc(/C=N/Nc2nc(-c3ccccc3F)nc3ccccc23)c(O)c1` is 15.1% (active); for `Cc1cc(C(=O)COc2ccccc2[N+](=O)[O-])c(C)n1-c1cccc(S(=O)(=O)N2CCOCC2)c1` it is 0.979% (inactive).
`O=C(Nc1ccc(Sc2ccc(Br)cc2)cc1)c1ccco1`: the max response was 35.2% (active).
As for `O=C(Cc1ccc(-c2ccccc2)cc1)NC(c1ccccc1)c1ccccc1`, the max response was 1.24% (inactive).
As for `N#C/C(=C\c1ccccc1C(F)(F)F)C(=O)Nc1ccccc1F`, the figure is -2.94% (inactive); as for `COc1ccccc1C1C(C#N)=C(N)Oc2c1c(-c1ccccc1)nn2-c1ccccc1` (stereo not given), 10.5% (inactive); as for `CC(=O)c1cc(C#N)c(SCC(=O)C(C)(C)C)nc1C`, 55.2% (active).
As for `CCOC(=O)c1c(S(=O)(=O)NCC(=O)Nc2ccc(C)cc2)c(C)n(C)c1C`, the max response is -0.626% (inactive).
On to `Cc1cc(-c2nnc(SCC(=O)Nc3ccc(S(N)(=O)=O)cc3)n2N)n[nH]1`, for which the max response was 1.41% (inactive).
The figure for `CCC1(C(=O)c2ccccc2)C(c2cccc([N+](=O)[O-])c2)C1(C(=O)OC)C(=O)OC` (stereo not given) is -5.04% (inactive); for `COc1ccccc1NC(=O)CN(c1ccccc1OC)S(=O)(=O)c1ccccc1` it is -1.65% (inactive); for `COc1ccc(Cc2nnc(NC(=O)c3ccc(OC)cc3OC)s2)cc1` it is 31.5% (active).
For the compound `CC(C)(C)Nc1nc(-c2ccccn2)nc2ccccc12`, the max response is -2.46% (inactive).
With `COc1ccc(-c2cn(-c3ccc(C)cc3)c(=O)n2CC(=O)Nc2ccc(OC)c(OC)c2)cc1`, the max response was 12.3% (inactive).
The figure for `Cc1ccc(-n2c(SCC(=O)N3CCC(C(=O)O)CC3)nc3ccccc3c2=O)cc1C` is 25.2% (active); for `CCC(C)Cn1c(O)cc2nn(-c3nc4ccccc4s3)c(=O)c-2c1C` (stereo not given) it is 3.42% (inactive); for `COc1ccccc1N1CCN(C(=O)c2ccc(Cl)c(S(=O)(=O)N3CCCC3)c2)CC1` it is 1.2% (inactive).
Take `COC(=O)c1ccccc1NC(=O)c1ccc(C#N)cc1`: the max response is 14.4% (inactive).
With `COCCc1nn2c(=O)cc(COC(=O)c3cc(OC)c(OC)c(OC)c3)nc2s1`, the max response was 3.56% (inactive).
As for `CC1CCN(CC(=O)c2c[nH]c3ccccc23)CC1`, the figure is 22.4% (inactive).
As for `Cc1cccc(OCC(O)Cn2c(N3CCCCC3)nc3c2c(=O)[nH]c(=O)n3C)c1` (stereo not given), the figure is 14.8% (inactive); as for `Cc1ccc(NS(=O)(=O)c2ccc(-c3ccc(=O)[nH]n3)o2)c(C)c1`, -1.58% (inactive); as for `Cc1cccc(NC(=S)Nc2ccc(Cl)c(Cl)c2)c1`, -1.87% (inactive).
As for `Fc1ccc2nc(Nc3nc4c(s3)CCCC4)sc2c1`, the figure is 40.4% (active).
`Cc1nnc(CN(C)Cc2cn[nH]c2-c2ccc(-c3ccccc3)cc2)o1`: the max response was 14.6% (active).
As for `COc1ccc(-n2cc(CNC3CCOCC3)c(-c3cccc(F)c3)n2)cc1`, the figure is 1.41% (inactive); as for `COC(=O)CN1C(=O)[C@H]2[C@@H](/C=C/c3ccccc3)N3C(=O)CN(Cc4ccccc4)C(=O)[C@@]3(Cc3ccccc3)[C@H]2C1=O`, -3.52% (inactive); as for `COc1ccc(CNS(=O)(=O)c2ccc(-c3cnc(C4CC4)o3)cc2)cc1`, -0.963% (inactive).
For `COc1ccccc1OCC(O)CN1CCOCC1` (stereo not given), the max response is -1.33% (inactive).
`O=C(/C=C/c1ccc(Cl)cc1Cl)c1cccnc1`: the max response is 2.63% (inactive).
The figure for `Cc1nnc(NC(=O)/C=C/c2ccco2)s1` is 25.7% (active); for `CCn1cc(C(=O)NCCO)c(=O)c2cc(F)c(N3CCN(C)CC3)cc21` it is 1.78% (inactive); for `O=C(c1cccnc1)N1CCN(S(=O)(=O)c2cccs2)CC1` it is -2.02% (inactive).
As for `O=C(O)C1=NN(c2c(F)c(F)cc(F)c2F)C(=O)CC1`, the figure is -4.21% (inactive).
As for `NC(=O)c1nsc(C(=O)N(CCCN2CCOCC2)C(C(=O)NC2CCCCC2)c2ccc(Cl)cc2)c1N` (stereo not given), the figure is 0.533% (inactive); as for `CC(=C/c1ccccc1)/C=N/NC(=O)c1cc(C)oc1C`, 34.8% (active).
As for `NC(=S)N/N=C/c1coc2cc(Cl)ccc2c1=O`, the max response was -4.85% (inactive).
As to `COC(=O)c1c(C)[nH]c(C(=O)/C=C/c2ccc(Cl)cc2)c1C`, the max response was 30.8% (active).
The figure for `Cc1ccc(NC(=O)c2cc(-c3ccc(C)o3)nc3ccccc23)nc1` is -0.954% (inactive); for `COc1ccc(C2C=C(c3ccc(Br)cc3)Nc3nc(NS(C)(=O)=O)nn32)cc1` (stereo not given) it is -3.16% (inactive).
As for `NS(=O)(=O)c1ccc(NC(=S)N2CCCC2)cc1`, the figure is -1.21% (inactive); as for `COC(=O)c1ccc(OCC(=O)NC(C)(C)C)cc1`, 31.4% (active); as for `COC(=O)C(CC(C)C)NS(=O)(=O)c1cc(Br)ccc1Br` (stereo not given), -8.13% (inactive).
With `O=C(Oc1ccc2c(c1)CCC2)N1CCOCC1`, the max response was 53.5% (active).
The figure for `O=S(=O)(NCC1OCCc2ccccc21)c1ccccc1` (stereo not given) is 1.35% (inactive); for `c1csc(-c2nnc(COc3ncnc4sccc34)o2)c1` it is -1.52% (inactive).
With `O=C(Nc1ccc(NC(=O)c2cccs2)cc1)c1ccc2ccccc2c1`, the max response was 21.9% (inactive).
`CC(C(=O)c1ccc(-c2ccccc2)cc1)[n+]1cccc(Br)c1` (stereo not given): the max response is -1.92% (inactive).
As for `Cc1cccc2[nH]c(CN(C)C(=O)C3CCC(=O)N(CCc4ccccc4)C3)nc12` (stereo not given), the max response is -2.09% (inactive).
The figure for `O=C(Nc1ccc2c(c1)OCCO2)C(c1ccc(F)cc1)N1CCCCC1` (stereo not given) is -0.355% (inactive); for `CCC(=O)Nc1nc(C)c(C(=O)Nc2cccc(Cl)c2)s1` it is 16.2% (active).
For the compound `O=C(Nc1ccccc1Cl)O/N=C(/c1ccccc1)c1ccccn1`, the max response was -2.08% (inactive).
As for `Cc1cc(C)c(C#N)c(SCc2ccccc2C(=O)O)n1`, the figure is -3.7% (inactive).
With `C/C(CCc1ccccc1)=N\NC(=O)c1ccc(CN2CCOCC2)cc1`, the max response was 6.88% (inactive).
With `Cc1cc(OCC(=O)Nc2c(C)n(C)n(-c3ccccc3)c2=O)ccc1[N+](=O)[O-]`, the max response is 1.26% (inactive).
As for `CCC(=O)Oc1cccc(C(=O)Nc2ccc(-c3nnc(-c4ccco4)o3)cc2)c1`, the figure is 35.2% (active); as for `Clc1cccc(Cl)c1Cn1nnc(-c2cccs2)n1`, 1.15% (inactive); as for `Cc1ccc(-c2cc(C(=O)NCc3cn(C)nc3C)c3cc(Br)ccc3n2)cc1`, 13.1% (active).
The figure for `O=C(NC1Cc2ccccc2C1)c1cc(COc2cccc(C(F)(F)F)c2)on1` is -3.57% (inactive).
The figure for `COc1ccc(Cc2nnnn2CC(=O)O)cc1` is -1.14% (inactive).
